# Experimental data taken from ChEMBL document CHEMBL1157539, “Thousands of chemical starting points for antimalarial lead identification” (Nature, 2010).
# Test system: Plasmodium falciparum
# Test: GSK_TCMDC: Inhibition of Plasmodium falciparum Dd2 in whole red blood cells, using parasite LDH activity as an index of growth. Test compounds present at 2uM
# Format: functional
row,Compound,Inhibition [%]
1,Fc1cccc(COc2ccc(Nc3ncnc4ccc(C#C[C@H]5CCCN5)cc34)cc2Cl)c1,26
2,c1cncc(-c2cccc(CNc3nccc(Nc4ccc(OCCN5CCOCC5)cc4)n3)c2)c1,27
3,O=C(Nc1ccc(Cl)cc1C(=O)Nc1cccc(F)c1)c1ccc([N+](=O)[O-])cc1,54
4,CN1CCCN(Cc2cccc(-c3cccc(NC(=O)c4cccc(C#N)c4)c3)c2)CC1.O=C(O)C(F)(F)F,33
5,Cn1cncc1C(=O)NC1CCN(c2ccnc(Nc3ccc(F)cc3)n2)C1 (stereo not given),83
6,Cc1cccc(CN2CCN(c3ncc(C(=O)NC4CC4)cc3Cl)CC2)c1.O=C(O)C(F)(F)F,73
7,O=S(=O)(c1cccc(C(F)(F)F)c1)N1CCC(CO)(Cc2cccc(C(F)(F)F)c2)CC1,79
8,Cl.N#Cc1ccc(C2CCN(CC[C@H](N)Cc3ccc(Cl)s3)CC2)cc1,30
9,O=C(Nc1cccnc1)c1cc(C(=O)Nc2cccnc2)cc([N+](=O)[O-])c1,100
10,Cc1nc2ccc(F)cc2n1C1CCN(C(=O)Cc2ccc(F)c(F)c2)CC1,99
11,O=CO.Oc1ccccc1CNCc1ccc(-c2cnc(N3CCCC(c4ccccc4)C3)nc2)cc1 (stereo not given),84
12,CCn1c(Sc2ccc(C#N)c([N+](=O)[O-])c2)nnc1-c1cccc(Cl)c1,88
13,COc1ccc(-c2ccc3c(-c4ccc(F)cc4)cnc(N)c3c2)cn1,86
14,CCN1CCN(c2ccc(NC(=O)c3cc4c(C)nn(-c5ccccc5)c4s3)cc2C)CC1,81
15,CS(=O)(=O)c1ccc2[nH]c(-c3cc(-c4ccc(OCCN5CCOCC5)cc4)cnc3N)nc2c1.O=C(O)C(F)(F)F,99
16,CN(C)c1ccc(-c2nc3cc(N)ccc3[nH]2)cc1,97
17,CCCCOc1ccc(C(O)C(CN2CCCCC2)c2ccccc2)cc1 (stereo not given),84
18,CCOc1c(Br)cc(C)cc1CNCCCNc1nc2ccccc2[nH]1.Cl,5
19,O=C(NCC1CCN(CC2CCCCC2)C1)c1cc(-c2cccc(C(F)(F)F)c2)cs1.O=C(O)C(F)(F)F (stereo not given),21
20,COCC(=O)Nc1nc2ccccc2[nH]1,1

row,Compound,Inhibition [%]
1,Cc1ccc(NC(=O)C2CCC2)cc1-c1ccc(C(=O)NCC2CC2)cc1,3
2,Fc1ccc2[nH]c(-c3cccc(-c4cccc(CNCC5CCCO5)c4)c3)nc2c1.O=C(O)C(F)(F)F (stereo not given),94
3,Cn1cnc(CCNC(=O)c2cccc(-c3csc(-c4nc5ccccc5[nH]4)c3)c2)c1,26
4,Cc1cccc2nc(-c3ccc(-c4ccc(NC(=O)Nc5ccc(F)c(F)c5F)cc4)s3)[nH]c12,99
5,COc1ccc(CNC2Cc3ccccc3C2)cc1-c1ccc(S(=O)(=O)NCCN2CCCC2)cc1.O=C(O)C(F)(F)F,61
6,CN(C)c1ccc(C=CC(=O)NC(=O)c2ccccc2O)cc1,97
7,CC(C)(C)NCc1cc(Nc2ccnc3cc(Cl)ccc23)ccc1F,100
8,CCOC(=O)c1ccc(NC(=O)N[C@@H](Cc2ccc(O)cc2)C(=O)NC2CCN(Cc3ccc4c(c3)OCO4)CC2)cc1.O=C(O)C(F)(F)F,24
9,Cc1c(NC(=O)COc2ccc(Cl)cc2C(=O)c2cc(F)cc(C(F)(F)F)c2)ccc2ncsc12,18
10,CNCc1cccc2nc(-c3ccc(Cc4cc(Cl)ccc4OCC(C)C)o3)[nH]c12.Cl,23
11,CN(C)CCCNCCS(=O)(=O)c1cccc(Nc2ccc(-c3cccc(N(C)C)c3)cn2)c1,0
12,O=C(O)C(F)(F)F.c1cc(CNCCc2ccncc2)cc(-c2ccc(-c3nc4ccccc4[nH]3)cc2)c1,97
13,CCOC(=O)c1c[nH]c2c(ccc3ccccc32)c1=O,96
14,Nc1c(Cl)cc(C(O)CNCCCCCOCCc2ccc3occc3c2)cc1Cl (stereo not given),74
15,Cc1ccc(Nc2ccnc(Nc3ccc(F)c(Cl)c3)n2)cc1O.Cl,52
16,CC(C)(C)c1cc2cc(Nc3ccnc4cc(-c5nccs5)ccc34)ccc2[nH]1.Cl,97
17,COc1ccc(-c2nonc2NC(=O)c2ccc(C(C)(C)C)cc2)cc1OC,73
18,CN1CCN(c2ccnc3ccc(NC(=O)Nc4ccc(Br)cc4)cc23)CC1,99
19,CC(=O)N1CCC(C(=O)Nc2ccc(-c3cccc(-c4nc5cccc(C)c5[nH]4)c3)cc2)CC1,27
20,CC(C)CN1CCCN(Cc2cccc(NC(=O)c3ccc(-c4ccccc4)cc3)c2)CC1.O=C(O)C(F)(F)F,24
